# Experimental data: PubChem BioAssay (NCI)
# The panel holds about 83,000 compounds, 20% with a hit somewhere; the sample as a whole holds those more often.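 96-well plates, one dose, 48 hours. Percent growth reported; active if below 10.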 The source made the active and inactive calls.
# System: COLO 205 colon
# Experiment: NCI-60 one-dose screen, 48 h (100 = growth as untreated, 0 = no growth, -100 = all killed)
# Conditions: 10 µM unless noted
row,Compound,growth
1,Nc1ccc(S(=O)(=O)O)c2ccc(N=Nc3ccc(N=Nc4ccc(S(=O)(=O)O)cc4)c4ccccc34)c(O)c12,105% (inactive)
2,CSc1ccc(-c2n[nH]nc2-c2cc3ccccc3s2)cc1,77.8% (inactive)
3,COc1ccc(C(=O)COc2ccc(/C=C3\COc4ccc(OC)cc4C3=O)cc2)cc1,122% (inactive)
4,COc1cc(C=Nc2oc(-c3ccccc3)c(-c3ccccc3)c2C#N)cc(CN2CCCCC2)c1O,122% (inactive)
5,O=C1CC[C@H](c2ccc(O)c3c2C(=O)[C@@H]2O[C@@H]2C3=O)c2cccc(O)c21,-34.6% (active)
6,C#CC(F)(F)[C@]1(O)CC[C@H]2[C@@H]3CCC4=CC(=O)CCC4=C3[C@@H](c3ccc(C(C)=O)cc3)C[C@@]21C,78.3% (inactive)
7,O=C(Cc1ccccc1Nc1c(Cl)cccc1Cl)NN1C(=O)/C(=C/c2ccc(Br)cc2)SC1=S,105% (inactive)
8,Cc1nn(-c2cc(=O)[nH]c3ccccc23)c(N)c1C#N,123% (inactive)
9,CCn1c(Cc2ccccc2Nc2c(Cl)cccc2Cl)nnc1SCC(=O)NN1C(=O)/C(=C/c2cc(OC)c(O)c(OC)c2)SC1=S,44.9% (inactive)
10,Cc1cc(C)nc(SC2=C(Nc3cc(Cl)ccc3O)C(=O)N(Cc3ccccc3)C2=O)n1,112% [30 µM] (inactive)
11,CCN(CC)c1ccc(/C=N\NC(=O)/C=C/C=C/c2ccc3c(c2)OCO3)c(O)c1,39.9% (inactive)
12,N#Cc1cnn(-c2nc3c(Cl)cccc3s2)c1N,92.3% (inactive)
13,COc1ccc(S(=O)(=O)N2CC3(COC3)C2)cc1NC(=O)c1[nH]c(C)c2c1CCCCC2=O,37.5% (inactive)
14,Cn1cc(C(=O)c2nc(-c3c[nH]c4ccc(F)cc34)no2)c2cc(F)ccc21,94.5% (inactive)
15,O=C1C=C(OCC=C(Cl)Cl)C(=O)c2ccccc21,137% (inactive)
16,Cc1cc(C)nc(SC2=C(Nc3cccc(Cl)c3)C(=O)N(Cc3ccccc3)C2=O)n1,78.2% [30 µM] (inactive)
17,O=c1cc(CSc2nnc(-c3ccc(F)cc3)o2)c2ccc3ccccc3c2o1,117% (inactive)
18,CCCn1c(=O)[nH]c(N)c([C@H]2c3ccccc3Oc3[nH]c(=O)n(CCC)c(=O)c32)c1=O,86.4% (inactive)

row,Compound,growth
1,O=C(CCN1C(=O)/C(=C/c2ccc(Cl)cc2)SC1=S)NCCCN1CCOCC1,108% (inactive)
2,Cc1nc2ccccc2n1C(=O)C[C@@H]1NC(=S)NC1=O,98.9% (inactive)
3,O=C(N=Nc1c(O)[nH]c2ccc(Br)cc12)c1cc(-c2ccccc2)on1,125% (inactive)
4,C=C(C)C(=O)Nc1ccc(NC(C)C)cc1,148% (inactive)
5,CC(O)CN1CC(O)=C(c2nc3ccccc3s2)C1=N (stereo not given),108% (inactive)
6,O=c1c2c3c(sc2nc(N/N=C/c2cn(-c4ccccc4)nc2-c2ccc(Cl)cc2)n1Cc1ccccc1)CCCC3,109% (inactive)
7,COc1cccc(-c2nn(C(C)(C)C)cc2-c2ccnc(NCCCNS(=O)(=O)c3ccc(C)cc3)c2)c1,121% (inactive)
8,CSc1nc(Nc2cccc(NC(=O)CCl)c2)c(C#N)c(-c2cccc([N+](=O)[O-])c2)n1,35.9% (inactive)
9,CSc1nc(Nc2cccc(NC(=O)/C(C#N)=C/c3c(Cl)cccc3Cl)c2)c(C#N)c(-c2cccc([N+](=O)[O-])c2)n1,76% (inactive)
10,COc1ccc(-c2nc3ccc(-c4nc5ccc(N6CCN(c7ccccc7)CC6)cc5[nH]4)cc3[nH]2)cc1OC,-70.9% (active)
11,COc1ccc(CCNc2nc3c(c(=O)n(Cc4ccc(Br)cc4)c(=O)n3C)n2C)cc1OC,103% (inactive)
12,C=CCSSc1ncnc2c1ncn2C1OC(CO)C(O)C1O (stereo not given),25.6% (inactive)
13,Cc1ccc(NC(=O)C2CCC(CN3CCN(C)CC3)CC2)cc1Nc1nccc(-c2cccnc2)n1 (stereo not given),94.4% (inactive)
14,COc1cc(/C=C/c2cc(O)c3cc(C(C)=O)c(=O)oc3c2)cc2c1O[C@]1(C)CC[C@@H](O)C(C)(C)[C@H]1C2,89.8% (inactive)
15,C=CC(=O)Nc1cccc(Nc2nc(SC)nc(-c3cccc([N+](=O)[O-])c3)c2C#N)c1,20.3% (inactive)
16,N#C/C(=C\c1ccc(-c2cc(C(F)(F)F)ccc2Cl)o1)c1nc(-c2ccco2)cs1,119% (inactive)
17,COCCNc1ccc2c3c(cccc13)C(=O)N(CCN(C)C)C2=O,6.86% (active)
